High-throughput results (PubChem)
Granule exo inh: lytic granule exocytosis inhibition | TALL-104 LAMP-1 surface exposure, flow cytometry; cells stimulated with thapsigargin and PMA | inhibition, % at 10 µM | 360,000 tested, 0.66% active | AID 651702;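 active = inhibition above about 55%, limit read from the data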
rCAG binder: r(CAG) repeat RNA binding. TO-PRO-1 dye displacement fluorescence. inhibition, % at 3 µM. 370,000 tested, 1.3% active. AID 651821;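 active = inhibition above the plate cutoff, the mean of all test compounds on that plate plus 3 SD, cut at about 35% in these data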;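 also: higher means more dye released from RNA so lower well fluorescence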
PG9 binder: binds the HIV-1 gp120 antibody PG9; inhibition, % at 6.7 µM; 360,000 tested, 0.43% active; TR-FRET gp120-PG9 antibody binding; in the data active = inhibition above about 8.5%
ABCB6 inh MLPCN: inhibitors of human ABC transporter ABCB6. K562-ABCB6 porphyrin accumulation, flow cytometry, 1 h; active compounds read low. fluorescence ratio to DMSO, % at 10 µM. 360,000 tested, 0.19% active;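 active = fluorescence ratio to DMSO below 75%, the collection mean minus 3 SD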;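 also: signal is porphyrin accumulated inside mitochondria; lower ratio means ABCB6 inhibition with less porphyrin fluorescence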
Target sequence (Q9NP58 whole entry, looked up): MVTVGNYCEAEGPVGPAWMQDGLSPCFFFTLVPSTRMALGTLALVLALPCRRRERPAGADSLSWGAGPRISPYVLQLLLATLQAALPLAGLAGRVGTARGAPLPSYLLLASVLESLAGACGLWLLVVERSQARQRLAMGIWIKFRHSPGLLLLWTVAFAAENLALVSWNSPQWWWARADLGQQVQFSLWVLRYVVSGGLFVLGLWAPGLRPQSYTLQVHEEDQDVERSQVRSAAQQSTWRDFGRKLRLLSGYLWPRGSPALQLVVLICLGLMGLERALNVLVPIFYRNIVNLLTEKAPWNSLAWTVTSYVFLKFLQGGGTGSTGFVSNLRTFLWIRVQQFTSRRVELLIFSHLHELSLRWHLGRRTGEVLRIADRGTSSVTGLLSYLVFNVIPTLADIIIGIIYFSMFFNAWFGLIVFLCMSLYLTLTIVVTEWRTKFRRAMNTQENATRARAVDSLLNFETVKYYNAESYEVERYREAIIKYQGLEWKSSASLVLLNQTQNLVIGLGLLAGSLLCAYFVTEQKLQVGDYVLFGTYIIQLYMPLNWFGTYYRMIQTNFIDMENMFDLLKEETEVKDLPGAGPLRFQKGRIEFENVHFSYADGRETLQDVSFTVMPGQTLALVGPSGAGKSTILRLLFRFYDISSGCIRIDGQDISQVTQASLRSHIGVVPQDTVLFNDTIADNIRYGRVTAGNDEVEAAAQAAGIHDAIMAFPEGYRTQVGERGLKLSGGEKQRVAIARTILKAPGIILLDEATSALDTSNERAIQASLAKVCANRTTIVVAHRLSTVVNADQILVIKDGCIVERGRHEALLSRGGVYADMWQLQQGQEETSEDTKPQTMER
PG9 binder conf: PG9 antibody binding, confirmed | shares compounds with PG9 binder | TR-FRET PG9 antibody binding, biochemical | inhibition, % at 6.7 µM | 1,500 tested, 90% active; in the data active = inhibition above about 9%
PGV04 Ab binding: PGV04 control antibody binding, counter-screen; shares compounds with PG9 binder; TR-FRET PGV04 antibody-gp120 binding, biochemical; inhibition, % at 6.7 µM; 1,500 tested, 95% active; in the data active = inhibition above about 9.5%
PG9 binder DR: PG9 antibody binding, dose response | shares compounds with PG9 binder | 95 tested, under 10 active | IC50, µM | TR-FRET PG9 antibody-gp120 binding inhibition | AID 651848; in the data active = IC50 below about 10 µM
PGV04 binding DR: PGV04 binding, dose response counter-screen. shares compounds with PG9 binder. TR-FRET binding to control antibody PGV04. IC50, µM. 95 tested, 20% active. AID 651937
PG126 DR counter: counter-screen for PG9 binders: binding to control antibody PG126. AID 651939. shares compounds with PG9 binder. TR-FRET binding to antibody PG126, counterscreen. IC50, µM. 95 tested, 20% active
Exocytosis CP01: lytic granule exocytosis inhibition; shares compounds with Granule exo inh; TALL-104 cells, LAMP-1 externalization, flow cytometry; stimulated with PMA plus thapsigargin; inhibition, % at 10 µM; 1,500 tested, 11% active; in the data active = inhibition above about 60%
rCAG bind conf: r(CAG) RNA repeat binding, confirmation. shares compounds with rCAG binder. TO-PRO-1 dye displacement fluorescence. inhibition, % at 3 µM. 4,300 tested, 70% active. AID 652065;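 active = inhibition above a per-plate cutoff, the mean inhibition of sample wells plus 3 SD, cut at about 35% in these data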;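 also: loss of TO-PRO-1 fluorescence as compound displaces dye from 1x1 AA loop RNA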
dCAG dye counter: counter-screen for rCAG RNA binders: DNA CAG dye complex inhibitors; shares compounds with rCAG binder; d(CAG) DNA oligo TO-PRO-1 dye displacement, fluorescence; inhibition, % at 3 µM; 4,300 tested, 94% active;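 active = inhibition above its plate's cutoff, the mean test-well inhibition plus 3 SD, cut at about 4.8% in these data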;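 also: hits displace the dye from DNA and so lower well fluorescence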
Numbers stand for hits; – = inactive; · = no result given; ! = repeats disagree. Shown are actives, neighbours in structure and some others; about 2.5% of the full set was active somewhere. Rule as the data show it, unless noted: active = IC50 below about 9 µM; inactive = the rest.

SMILES	Granule exo inh	rCAG binder	PG9 binder	ABCB6 inh MLPCN	PG9 binder conf	PGV04 Ab binding	others
Cc1cc(N2C(=O)C(O)=C(C(=O)c3cc4ccccc4o3)C2c2cccc(Br)c2)no1 (configuration not stated)	–	69.5	38.2	–	43.4	56.2	rCAG bind conf=79.3;dCAG dye counter=45.8
CCCOc1cccc(C2C(C(=O)c3cc4ccccc4o3)=C(O)C(=O)N2c2cc(C)on2)c1 (configuration not stated)	–	43.5	17.6	–	23.7	38.4	rCAG bind conf=76.6;dCAG dye counter=35.8
O=C(CCC(=O)Nc1ccccc1Cl)NNC(=O)c1ccco1	–	–	–	–	·	·
Cc1c(C)c2ccc(OCC(=O)NC3CCN(Cc4ccccc4)CC3)cc2oc1=O	–	–	–	–	·	·
COC(=O)c1sc(NC(=S)NNC(=O)c2c(Br)c(C)nn2C)c(C(=O)OC)c1C	–	69.2	18.5	–	–	10.0	rCAG bind conf=90.1;dCAG dye counter=70.1
N#Cc1c(-c2ccccc2)nc(SCC(=O)Nc2ccc(OC(F)(F)Cl)cc2)[nH]c1=O	–	90.3	8.8	–	18.0	22.2	rCAG bind conf=84.6;dCAG dye counter=57.9
COc1ccccc1NC(=O)Nc1ccccc1N1CCOCC1	–	–	–	–	·	·
COc1ccc(CNC(=O)COC(=O)c2cccn2C)cc1	–	–	–	–	·	·
Cc1cc(OCC(=O)NCCc2ccc(S(N)(=O)=O)cc2)c2c(C)c(C)c(=O)oc2c1	–	–	10	–	14	25
O=c1oc(-c2ccccc2F)nc2c1cnn2-c1ccccc1	84	–	20	–	49	58
Cc1cc(=O)n2nc(N3CCC(C(=O)NCc4ccccc4Cl)CC3)sc2n1	–	–	–	–	·	·
Cc1cc(NCCCOC(C)C)n2c(nc3ccccc32)c1C#N	61.8	–	10.7	–	21.9	32.6	Exocytosis CP01=–
Brc1ccc2ncc(Br)cc2c1	–	–	12.2	–	16.1	22.9
CCc1ccccc1NC(=O)NCc1cccnc1	–	–	–	–	·	·
Cc1nc(SCC(=O)NC(C)c2ccccc2)c2oc3ccccc3c2n1 (configuration not stated)	–	–	15	–	–	9.6
CN1CCc2cccc3c2[C@H]1Cc1ccc(O)c(O)c1-3	83.6	–	10.6!	–	12.3	15.3	Exocytosis CP01=–
Cc1cc(NC2C3CC4CC(C3)CC2C4)n2nnnc2n1 (configuration not stated)	–	–	24	–	29	39
Cc1csc(SCC(=O)N(C)CC(=O)Nc2ccc(F)cc2)n1	–	·	·	–	·	·
O=[N+]([O-])c1ccccc1-c1ccc(C(=S)N2CCCC2)o1	–	–	–	–	·	·
COc1ccc(O)c(/C=C(\C#N)C(=O)Nc2cccnc2)c1	–	–	24	–	13	16
CCCCOc1ccc(-c2c(C(=O)Nc3ccccc3)c(C)[nH]c(=S)c2C#N)cc1	–	60.0	60.3	–	–	–	rCAG bind conf=36.0;dCAG dye counter=15.8
O=C(Nc1nc(-c2ccc(F)cc2)cs1)c1ccc(N2C(=O)CCC2=O)cc1	–	–	–	–	·	·
O=C(Cc1ccccc1)Nc1nc(=O)c2ccccc2s1	–	–	68	–	72	78
Cc1ccc(C2C(C(=O)c3cc4ccccc4o3)=C(O)C(=O)N2CCN2CCOCC2)cc1 (configuration not stated)	–	–	10	–	27	35
CCOC(=O)C1(CCOc2ccccc2)CCN(Cc2ccc(OCCO)cc2)CC1	–	–	–	–	·	·
SMILES	Granule exo inh	rCAG binder	PG9 binder	ABCB6 inh MLPCN	PG9 binder conf	PGV04 Ab binding	others
O=C(CSc1nnc(SCc2cccc3ccccc23)s1)Nc1ccc(Oc2ccccc2)cc1	·	–	·	·	·	·
Cc1cc(C)nc(NS(=O)(=O)c2ccc(NC(=O)CSc3nc(-c4ccccc4)c(C#N)c(=O)[nH]3)cc2)n1	–	45.1	35.6	–	44.0	57.9	rCAG bind conf=–;dCAG dye counter=7.4
CCOc1ccc(S(=O)(=O)Nc2cccc(C(=O)N3CCN(c4ccccc4O)CC3)c2)cc1	–	–	–	–	·	·
Cc1ccc(O)c(N=CC2=C(O)c3ccccc3C2=O)c1	–	50.5	17.5	–	24.3	31.0	rCAG bind conf=41.6;dCAG dye counter=18.4
CC1(C)C(=O)Nc2ccccc2N1C(=O)COC(=O)COc1ccc(C#N)cc1	–	–	–	–	·	·
Cc1ccc(-n2c(=O)c3sccc3n(CC(=O)NCc3ccco3)c2=O)cc1F	–	–	9.4	–	12.2	19.3
Cc1ccc(-c2nnc(CN3CCCCC3C)o2)cc1 (configuration not stated)	–	–	–	–	·	·
CCc1ccc(NC(=O)CC2C(=O)NCCN2C(=O)c2ccc(F)cc2)cc1 (configuration not stated)	–	–	–	–	·	·
COc1ccc(N/C=C2\CCc3ccccc3C2=O)cc1	–	–	–	–	·	·
COc1cccc(CNC(=O)Cn2c(=O)c3cccn3c3ccccc32)c1	–	–	19	–	24	44
O=C(CN1C(=O)/C(=C/c2ccccc2F)Sc2ccccc21)NCC1CCCO1 (configuration not stated)	–	–	–	–	·	·
O=C(CSc1nnc(-c2ccccc2F)n1C1CCCCC1)N1CCCC1	–	–	–	–	·	·
O=C(Nc1sc2c(c1C(=O)NCc1ccco1)CCCC2)c1ccc2c(c1)OCO2	59.2	–	15.2	–	8.6	19.5	Exocytosis CP01=–
COC(=O)c1sc(NC(=O)C2CCCCC2C(=O)O)c(C(=O)OC)c1C (configuration not stated)	–	39.2	12.7	–	17.7	22.8	rCAG bind conf=44.1;dCAG dye counter=9.0
COc1ccccc1-c1nnc(Nc2nc3c(OC)cccc3s2)o1	–	52.7	10.7	–	22.6	25.6	rCAG bind conf=57.5;dCAG dye counter=19.5
CC(C)c1ccc(N2C(=NC(=O)C3CC3)SC3CS(=O)(=O)CC32)cc1 (configuration not stated)	–	–	–	–	·	·
C[C@H](NC(=O)N1CCn2c1nc1ccccc12)C(=O)NCc1ccccc1	–	–	–	–	·	·
O=C(Nc1cccc2cccnc12)c1ccccc1Cl	–	–	–	–	·	·
COc1cccc(NC(=O)c2ccc(NC(=O)C3CC(=O)OC34CCCCC4)cc2)c1 (configuration not stated)	–	–	–	–	·	·
